HEK293 tox – cytotoxicity counter-screen for GLP-1 receptor inverse agonists; HEK293 cAMP-luciferase reporter cells, luminescence, 24 h; Potency, µM (top dose mostly 38.3 µM), without a hit: at the top dose activity change, negative = inhibition, actives largely listed as inhibitors; 0.13% of 410,000 active;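 also: loss of luciferase light is scored as toxicity; % is scaled to controls: 0 for no effect and ±100 for the full control effect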
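Quantitative HTS format, 1536 wells, 200 cells/uL seeded. Compounds: 23 nL, 24 h, 37 °C. Detection: luciferase reagent, luminescence at 12 min RT; decreased signal taken as cytotoxic.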
Mito fusion yeast – inhibitors of mitochondrial division or activators of mitochondrial fusion | 0.23% of 320,000 active | Potency, µM (highest dose often 46.1 µM), without a hit: at the top dose growth rescue (activation), actives largely listed as activators | S. cerevisiae fusion-defective mutant growth rescue, CellTiterGlo 48 h | AID 485298; also: % of control where 0% means no effect; nearly all actives have a fitted effect of over 45% in size
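S. cerevisiae fusion-defective temperature-sensitive mutants (e.g. fzo1-1, mgm1-5) grown 48 h at 37C in YPEG (ethanol/glycerol non-fermentable) medium with 23 nl compound per well; growth rescue read as CellTiterGlo luminescence.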
GLP1R ag – activates the human GLP-1 receptor; HEK293 GLP-1R CRE-luciferase, luminescence, 4-6 h; cells express a hypersensitive GLP-1R form; Potency, µM (series often up to 45.6 µM), inactives show top-dose activation, actives largely listed as activators; AID 624172; P43220; 0.007% of 380,000 active; also: % of control where 0% means no effect
Target sequence (P43220 whole entry, looked up): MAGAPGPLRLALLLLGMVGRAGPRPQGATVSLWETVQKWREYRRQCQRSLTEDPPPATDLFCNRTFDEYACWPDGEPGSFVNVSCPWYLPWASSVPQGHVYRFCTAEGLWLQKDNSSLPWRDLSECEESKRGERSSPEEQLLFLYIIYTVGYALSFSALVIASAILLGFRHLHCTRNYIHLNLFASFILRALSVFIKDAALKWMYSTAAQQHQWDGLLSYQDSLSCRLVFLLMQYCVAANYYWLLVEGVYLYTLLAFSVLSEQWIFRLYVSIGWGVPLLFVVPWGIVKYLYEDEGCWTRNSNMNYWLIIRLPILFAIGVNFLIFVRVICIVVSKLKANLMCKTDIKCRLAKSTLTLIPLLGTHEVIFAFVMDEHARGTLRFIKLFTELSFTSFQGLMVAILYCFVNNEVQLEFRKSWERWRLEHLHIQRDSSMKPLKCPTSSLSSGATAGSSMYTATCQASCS
BRCA1 expr act – increases BRCA1 expression; Potency, µM (titrated, usually from 46.1 µM), without a hit: top-dose activation, hits mostly activators; 1.1% of 380,000 active; MCF7-BRCA1-FFLuc reporter, luminescence, 48 h; response scale: scaled: vehicle 0%, 10 µM genistein 100%; AID 624202; also: nearly all actives have a fitted effect of over 80% in size
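MCF7-BRCA1-FFLuc, 2000 cells/well; 2 h attach, 37 °C/5% CO2; compound 48 h; luciferase substrate 15 min; luminescence end-point. Norm. to genistein 10 microM max activation and DMSO; concentration-response curves fitted.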
GLP-1R inv ag – inverse agonists of human GLP-1 receptor | AID 624417 | HEK293 GLP-1R CRE-luciferase, luminescence, 24 h; GLP-1R form is constitutively active | P43220 | Potency, µM (series often up to 38.3 µM), inactives show at the highest dose activity change, negative = inhibition, usual class: inhibitors | 1.6% of 410,000 active; also: % is scaled to controls: 0 for no effect and ±100 for the full control effect; nearly all actives have a fitted effect of over 55% in size
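Inverse agonists were sought by their lowering of basal cAMP reporter luciferase output in HEK293 cells stably carrying constitutively active human GLP-1R, after 24 h compound treatment.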
Active calls of the source: *; ? = inconclusive; nt = no result given; [ ] = another dose, or the depositor's remark. The list is not random: actives were taken first. Their share in the collection is about 2.8%. Calls follow the shape of the dose curve; as a rule, active = well fitted curve in the direction sought with a large enough effect; inconclusive = small, poorly fitted or top-dose-only effect, or another doubt; inactive = no such curve, though single readings can be large; an effect the other way counts as inactive or inconclusive. Potency is read from the fitted curve at half-maximal effect.

SMILES	HEK293 tox	Mito fusion yeast	GLP1R ag	BRCA1 expr act	GLP-1R inv ag
CCN1/C(=C/C(C)=C/c2sc3ccccc3[n+]2CC)Sc2ccccc21	13µM*	2%	-1%	-80%	?
CN1CC(C(=O)c2ccc(Cl)cc2)C(c2ccc(N(C)C)cc2)C1 (stereo unspecified)	8%	-1%	-1%	-17%	?
CCN(Cc1ccccc1)S(=O)(=O)c1ccc(C(=O)N(CCCN(C)C)c2nc3cc4c(cc3s2)OCCO4)cc1	?	4%	-11%	-69%	13µM*
CCCCOc1ccccc1C1CC(=O)Nc2cc(C)c(C)cc21 (stereo unspecified)	?	nt	nt	nt	13µM*
O=P(Nc1cccc(Cl)c1)(Oc1ccccc1)Oc1ccccc1	-18%	18%	3%	-33%	8.9µM*
O=C(NC(c1ccc(-c2ccccc2)cc1)c1cnccn1)C1CCN(Cc2ccc(Oc3ccccc3)cc2)CC1 (stereo unspecified)	?	nt	1%	-63%	4µM*
O=c1ccc2cc(O[C@H]3O[C@@H](CO)[C@@H](O)[C@@H](O)[C@@H]3O)c(O)cc2o1	nt	nt	-6%[19.8 µM]	nt	nt
CCOc1cc(CN2CCN(C(=O)Cc3ccccc3)CC2)ccc1OC	-4%	-1%	8%	-8%	33%
Clc1ccc2c(c1)C(c1ccccc1)=NCc1nncn1-2	nt	nt	19%	nt	nt
Cc1cc(C)c(C(=O)/C=C/c2ccc(C(C)C)cc2)c(=O)[nH]1	?	-11%	-3%	-73%	1.4µM*
CCOC(=O)[C@]12Cc3ccccc3[C@H]1N(CCC(=O)OC)C(=O)c1cc(OC)ccc12	-12%	nt	-12%	-29%	?
CCCN(CCC)c1c([N+](=O)[O-])cc(S(N)(=O)=O)cc1[N+](=O)[O-]	nt	nt	10%[96 µM]	nt	nt
Cc1cc(N/N=C/c2ccc(O)c(C)c2O)nc(-c2ccccc2O)n1	10µM*	13%	-39%	-97%	?
CC[C@H](OC(C)=O)C(C[C@H](C)N(C)C)(c1ccccc1)c1ccccc1	-5%	nt	10%	-13%	?
Nc1ccc(CCN2CCN(c3cccc(C(F)(F)F)c3)CC2)cc1	-5%	9.2µM*	11%	8%	?
CCn1c(N2CCN(C(=O)C34CC5CC(CC(C5)C3)C4)CC2)nc2ccccc21	?	20%	1%	-72%	2µM*
O=C(Nc1cccc(Cl)c1)c1c(O)c2c(n(Cc3ccccc3)c1=O)CCCC2	nt	-3%	nt	nt	nt
O=c1[nH]c(=S)[nH]c(O)c1N=Nc1ccc2c(c1)OCO2	10µM*	-3%	-3%	37%	6%
C=C[C@@H]1C[C@@]1(C)[C@@H](NP(=O)(c1ccccc1)c1ccccc1)c1ccccc1	7%	18µM*	11%	-23%	10µM*
COCCNC(=O)N1[C@H]2CC[C@@H]1C(C(=O)OC)=C(c1ccc(OC(F)(F)F)cc1)C2	1%	-2%	-6%	-1%	0%
COc1ccc([C@H]2C[C@@H](O)[C@H](n3cc(COC(=O)c4ccccc4)nn3)CN2CC2CCCCC2)cc1	-29%	nt	-1%	-58%	11µM*
CCOC(=O)Nc1ccc2c3c(cccc13)-c1ccccc1-2	336%	nt	1%	-59%	?
CC(C)C[C@@H]1COc2cccc(N3CCN(C)CC3)c2S(=O)(=O)N1	-4%	nt	-1%	-19%	-6%
Cc1nn(CC(C)C)c(Cl)c1C(=O)NC1CCC(C)CC1 (stereo unspecified)	-19%	6%	22%	3.2µM*	-14%
CCOC(=O)[C@]12Cc3c(cc(OC)c(OC)c3OC)[C@H]1N(CCC(=O)OC)C(=O)c1ccccc12	-13%	nt	-7%	-61%	?
Cc1ncc(CNC(=O)N(CCCl)N=O)c(N)n1	3%	2%	4%	5%	1%
